ERK AVP block – blocks ERK signaling stimulated by vasopressin; 72,000 tested, 0.99% active; Potency, µM (top dose mostly 57.5 µM), most hits filed as inhibitors; HEK293-V1b, vasopressin-stimulated pERK AlphaScreen; note: nearly all actives have a fitted effect of over 55% in size
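V1b-HEK293 cells; cpd 30 min 37C; 25 nM vasopressin 5 min; lyse 10 min; AlphaScreen beads 5 hr RT. Normalized to DMSO basal and 25 nM vasopressin; AC50 by Hill fit.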
HSD17B inhib – blocks hydroxysteroid 17-beta dehydrogenase activity. recombinant HSD17B10, NADH fluorescence kinetic. AID 893. Potency, µM (doses to about 57.1 µM), actives largely listed as inhibitors. Q99714. 75,000 tested, 7.6% active;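 note: the protocol describes HADH2 (HSD17B10) and not the HSD17B4 of the title; nearly all actives have a fitted effect of over 70% in size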
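20 nM HADH2, pH 9.0 Tris/Tween; cpd preinc 15 min RT; start w/ 1 mM NAD+ + 90 uM b-hydroxybutyryl-CoA; kinetic fluor ex360/em450 q30s x 4 min; delta last-first.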
FLuc inh – blocks Photinus pyralis firefly luciferase activity; 72,000 tested, 2.2% active; AID 411; purified firefly luciferase, luminescence, 8 min; P08659; Potency, µM (titrated, usually from 57.1 µM), usual class: inhibitors; note: nearly all actives have a fitted effect of over 40% in size
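Titration-based qHTS; buffer 50 mM imidazole pH 7.2, 50 mM KCl, 7 mM MgCl2, 10 uM ATP, 0.01% Tween 20, 0.05% BSA; luciferase/luciferin detector mix added after compound; 8 min, ambient; luminescence.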
HADH2 inhib – blocks human hydroxyacyl-CoA dehydrogenase type II. Q99714. recombinant HADH2, NADH fluorescence, beta-hydroxybutyryl-CoA. Potency, µM (top dose mostly 57.1 µM), usual class: inhibitors. 73,000 tested, 3.4% active. AID 886; note: nearly all actives have a fitted effect of over 60% in size
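Read-out: 360 nm excitation, 450 nm emission, kinetic over 4 min. Conditions: His-tagged human HADH2 20 nM, pH 9.0 Tris with Tween-20, 1 mM NAD+, 90 uM beta-hydroxybutyryl-CoA.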
ALOX15 inhib – inhibitors of human 15-lipoxygenase (ALOX15); P16050; purified 15hLO-1, xylenol orange hydroperoxide absorbance; Potency, µM (highest dose often 57.1 µM), hits mostly inhibitors; 74,000 tested, 1.4% active; note: nearly all actives have a fitted effect of over 55% in size
Target sequence (P16050 whole entry, looked up): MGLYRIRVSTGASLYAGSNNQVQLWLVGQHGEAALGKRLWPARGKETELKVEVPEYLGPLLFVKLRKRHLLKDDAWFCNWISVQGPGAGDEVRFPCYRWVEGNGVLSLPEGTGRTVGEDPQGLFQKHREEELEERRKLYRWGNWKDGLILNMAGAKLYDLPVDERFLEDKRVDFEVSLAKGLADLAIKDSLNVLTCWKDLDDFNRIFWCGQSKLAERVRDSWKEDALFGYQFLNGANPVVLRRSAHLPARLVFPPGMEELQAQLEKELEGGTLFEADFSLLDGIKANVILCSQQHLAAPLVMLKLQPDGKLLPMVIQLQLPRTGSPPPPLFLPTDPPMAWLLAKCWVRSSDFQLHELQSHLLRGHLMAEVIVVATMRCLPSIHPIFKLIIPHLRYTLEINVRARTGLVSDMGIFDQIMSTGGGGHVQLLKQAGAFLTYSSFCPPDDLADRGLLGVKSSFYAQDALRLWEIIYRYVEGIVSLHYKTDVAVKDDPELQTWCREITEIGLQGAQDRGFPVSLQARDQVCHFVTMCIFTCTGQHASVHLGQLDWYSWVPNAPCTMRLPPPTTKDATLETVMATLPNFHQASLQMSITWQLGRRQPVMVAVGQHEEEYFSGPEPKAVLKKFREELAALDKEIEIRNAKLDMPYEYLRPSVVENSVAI
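Purified human 15hLO-1 (40 nM) in 25 mM Hepes pH 7.5, 0.01% Triton X-100, preincubated 15 min RT with compound, then 50 uM arachidonic acid for 6 min. Hydroperoxide read by ferrous/xylenol orange, 30 min; 573/405 nm absorbance ratio gave progress.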
Bst PK mod – modulators of Bacillus stearothermophilus pyruvate kinase. purified pyruvate kinase, luminescence ATP production; ribose 5-phosphate activator present at AC10. Potency, µM. 51,000 tested, 1.2% active. AID 361; in the data active = potency below about 11 µM; inconclusive = mostly about 12 µM to 25 µM;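 the screen sought inhibitors and activators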
A number is an active result; - = inactive; ? = inconclusive; . = no result given; [ ] = another dose, or the depositor's remark. Hits are enriched below; roughly 11% of the tested compounds scored in any of these assays. Unless noted, calls come from the whole dose curve; as a rule, active = well fitted curve in the direction sought with a large enough effect; inconclusive = small, poorly fitted or top-dose-only effect, or another doubt; inactive = no such curve, though single readings can be large; an effect the other way counts as inactive or inconclusive.

SMILES	ERK AVP block	HSD17B inhib	FLuc inh	HADH2 inhib	ALOX15 inhib	Bst PK mod
O=C(c1csnn1)N1CCC2(CCCN(c3ccc(-c4ccccc4)cc3)C2)CC1	-	-	-[11.4 µM]	-	-	.
CCOc1ccc(N2Cc3ncccc3C2=O)cc1	-	-	-	-	-	11
O=C(Oc1ccc2c(=O)c(Cl)coc2c1)c1ccncc1	-	32µM	-	-	-	-
C=CCn1c(NC(=O)c2ccccc2)c(C#N)c2nc3ccccc3nc21	?	12.6µM	-	-	-	-
Cc1cc2n(n1)C(c1ccc3c(c1)OCO3)Nc1ccccc1-2 (configuration not stated)	-	25µM	-	?	-	.
Cc1c(C)c2c(C)nn(-c3ccccc3)c2[nH]c1=O	?	-	-	-[11.4 µM]	-[11.4 µM]	.
O=C(Nc1cccs1)Nc1ccccc1Cl	?	25µM	-	?	13µM	.
CCCOc1ccccc1-c1nc2c([nH]1)c(=O)[nH]c(=O)n2C	-	10µM	-	-	-	-
COC(=O)CCc1nc2ccccc2[nH]c1=O	-	32µM	-	-	-	.
O=C(Nc1ccccc1C(=O)Nc1ccccc1C(=O)NCc1ccco1)c1ccco1	-	25µM	-	40µM	-	-
O=c1c(-c2ccc(F)cc2)nc2cnc(N3CCOCC3)nc2n1C1CC1	-	-	-[11.4 µM]	-	-	.
Nc1ncnc2c1ncn2CCCCC(=O)O	-[11.5 µM]	-[11.4 µM]	-[11.4 µM]	-[11.4 µM]	-[11.4 µM]	.
Cc1cc(-c2nc3c4c5c(sc4[nH]c(=O)n3n2)CCC5)c(C)o1	-	13µM	-	25µM	-	-
O=c1cc(-c2ccccc2)nc2nc(CCc3ccccc3)[nH]n12	-	-	-	-	-	-
COc1ccc2c(c1)sc1nc(-c3ccccc3)cn12	-	-	0.063µM	-	-	0.055
Cc1cc(=O)n2[nH]c(-c3ccc(Cl)cc3)cc2n1	-	?	16µM	-	-	?
Cc1cn(C2CC(N=[N+]=[N-])C(CO)O2)c(=O)[nH]c1=O (configuration not stated)	-	-	.	.	-	.
Cc1ccc2cc(C(c3nnnn3C(C)(C)C)N3CCCCCC3)c(=O)[nH]c2c1 (configuration not stated)	-	-	-	-	-	-
CCOC(=O)[C@]1(C(NC(=O)OC)c2cccc(C)c2)CCCC1=O (some centres not stated)	-[11.5 µM]	-[11.4 µM]	.	-[11.4 µM]	-[11.4 µM]	.
COCc1cc(C)nc2sc(C(=O)N3CCN(c4ccccc4)CC3)c(N)c12	.	-	-	?	6.31µM	.
NC(=O)c1ccccc1N/C=C/C(=O)c1ccccc1	-	?	3.2µM	-	-	2.5
COc1ccccc1CC(=O)Nc1ccc(O)cc1C(=O)O	-	31.6µM	-	?	-	-
CCCCc1cc2c(c(NC(=O)CC)n1)c(=O)oc1ccccc12	-	31.6µM	-	-	-	-
CC(C)CO[C@H](c1ccc2c(c1)OCO2)[C@H](C)Br	-[11.5 µM]	-[11.4 µM]	-[11.4 µM]	-[11.4 µM]	-[11.4 µM]	.
Fc1ccc2[nH]c3c(N4CCN(c5ccccc5)CC4)ncnc3c2c1	10µM	?	-	?	-	-
SMILES	ERK AVP block	HSD17B inhib	FLuc inh	HADH2 inhib	ALOX15 inhib	Bst PK mod
O=C(Cc1cc(=O)[nH]c(=O)[nH]1)N1CCC(Cc2ccccc2)CC1	.	?	10µM	-	-	.
COC(=O)CCC(=O)c1oc2ccc(Br)cc2c1N	-	20µM	13µM	-	-	.
O=C(O)/C(=C\c1ccc(O)cc1)c1cccc2ccccc12	-[11.5 µM]	-[11.4 µM]	-[11.4 µM]	-[11.4 µM]	-[11.4 µM]	.
CC(C)=CCc1c2c(c(O)c3c(=O)c(O)c(-c4ccccc4)oc13)C=CC(C)(C)O2	-	-	.	.	-	.
CCOc1ccc(C2C(C(=O)Nc3ccc(F)cc3)=C(C)Nc3nc(CCCO)nn32)cc1 (configuration not stated)	-	25µM	-	-	-	.
COCCn1c(=O)cnc2cnc(OCc3ccccc3)nc21	-	-	-[11.4 µM]	-	-	.
NC(=O)c1c(NC(=O)Cc2cccs2)sc2c1CCC2	-	?	-	-	-	-
CN(C)CCCSc1nc2ccccc2[nH]1	-[11.5 µM]	-[11.4 µM]	-[11.4 µM]	-[11.4 µM]	-[11.4 µM]	.
COc1ccc(OCC(=O)Nc2cccc(-c3nc4ccccc4o3)c2)cc1	?	25.1µM	-	?	-[11.4 µM]	.
